PubChem BioAssay (NCI)
About 79,000 compounds went through this panel and 15% of them were active in at least one assay; those are over-represented in the sample as a whole. A number with no mark means an inactive call. The source made the active and inactive calls. No stated cut-off is given here; in the data, active means growth inhibition above about 70%; inactive means the rest.

Assays:
[1] = NCI Yeast Anticancer Drug Screen. Data for the rad52 strain (AID 147);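 further: 0% = growth of vehicle-treated control cultures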; settings: S. cerevisiae rad52 mutant growth inhibition, active compounds read high
In short: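 Measured: yeast growth inhibition. System: strain with a defined DNA damage repair alteration. Reference: vehicle-treated control cultures.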

[2] = NCI Yeast Anticancer Drug Screen. Data for the wt1 strain (AID 149);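 further: 0% = growth of vehicle-treated wt1 cultures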; settings: S. cerevisiae wt1 strain (SPY 50644) growth inhibition, active compounds read high
In short: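 Compounds are added to wt1 yeast cultures. Growth is then measured. Inhibition is expressed relative to vehicle-treated controls.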

[3] = NCI Yeast Anticancer Drug Screen. Data for the rad50EPP+ strain (AID 151);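 further: 0% = growth of vehicle-treated control cultures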; settings: S. cerevisiae rad50 mutant strain, active compounds read high
In short: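 One strain with a rad50 alteration (rad50EPP+) was compound-treated, its growth then compared to that of vehicle controls.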

[4] = NCI Yeast Anticancer Drug Screen. Data for the mgt1 strain (AID 153); settings: S. cerevisiae mgt1 mutant growth inhibition, active compounds read high
In short: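 After exposure of the mgt1 yeast mutant to compound, growth was measured and reported as inhibition compared with vehicle controls.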

[5] = NCI Yeast Anticancer Drug Screen. Data for the rad50 strain (AID 155);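 further: 0% = growth of vehicle-only cultures of the same strain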; settings: S. cerevisiae rad50 strain growth inhibition, active compounds read high
In short: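 Inhibition values express reduced yeast growth in compound-treated cultures relative to vehicle-treated controls.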

[6] = NCI Yeast Anticancer Drug Screen. Data for the mec2-1 strain (AID 157); settings: S. cerevisiae mec2-1 strain, active compounds read high
In short: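 Test agents were screened against the mec2-1 yeast strain, with defined DNA repair or cell cycle alteration. Growth was scored as inhibition against vehicle-only controls.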

[7] = NCI Yeast Anticancer Drug Screen. Data for the rad14 strain (AID 159);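 further: 0% = growth of vehicle-treated control cultures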; settings: S. cerevisiae rad14 strain growth inhibition, active compounds read high
In short: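 A mutant yeast strain defective in DNA damage repair is treated with compound; inhibition of its growth is scored against untreated, vehicle-exposed cultures.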

[8] = NCI Yeast Anticancer Drug Screen. Data for the sgs1 mgt1 strain (AID 161);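 further: 0% = growth of cultures given vehicle only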; settings: S. cerevisiae sgs1 mgt1 strain, active compounds read high
In short: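 Mutant yeast exposed to compound; growth scored against vehicle-only wells.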

[9] = NCI Yeast Anticancer Drug Screen. Data for the CLN2oe strain (AID 163);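 further: 0% = growth of vehicle-only control cultures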; settings: S. cerevisiae CLN2oe strain, active compounds read high
In short: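 Here, growth inhibition in a cell-cycle-altered yeast strain after compound exposure was quantified against vehicle control growth.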

[10] = NCI Yeast Anticancer Drug Screen. Data for the cln2 rad14 strain (AID 165);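 further: 0% = growth equal to vehicle treated cultures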; settings: S. cerevisiae cln2 rad14 strain, active compounds read high
In short: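 Growth of compound-exposed yeast (cln2 rad14 genotype) measured and expressed as inhibition relative to vehicle.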

[11] = NCI Yeast Anticancer Drug Screen. Data for the bub3 strain (AID 167); settings: S. cerevisiae bub3 mutant strain, active compounds read high
In short: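 Steps: expose the mutant yeast strain to compound; grow alongside vehicle-treated cultures; measure growth; express inhibition against the vehicle cultures.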

[12] = NCI Yeast Anticancer Drug Screen. Data for the wt2 strain (AID 169);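 further: 0% = growth of vehicle-treated yeast cultures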; settings: S. cerevisiae wt2 strain growth inhibition, active compounds read high
In short: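 Genetically defined yeast strains from a DNA-repair/cell-cycle panel were used. Compound-exposed yeast growth was measured, and the inhibition was calculated relative to vehicle treatment.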

[13] = NCI Yeast Anticancer Drug Screen. Data for the mlh1 strain (AID 171);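 further: 0% = growth of vehicle-treated control cultures of the same strain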; settings: S. cerevisiae mlh1 strain growth inhibition, active compounds read high
In short: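 Here the genetically defined yeast mutant is grown with each compound, and the extent to which its growth falls below that of vehicle-exposed cells is reported.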

[14] = NCI Yeast Anticancer Drug Screen. Data for the sgs1 strain (AID 173);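 further: 0% = growth of vehicle-only control cultures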; settings: S. cerevisiae sgs1 mutant, active compounds read high
In short: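 Relative growth inhibition, referenced to vehicle, was determined in a yeast strain with a defined alteration affecting DNA damage repair or cell cycle control after compound exposure.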

[15] = NCI Yeast Anticancer Drug Screen. Data for the mlh1 rad18 strain (AID 175); settings: S. cerevisiae mlh1 rad18 strain growth inhibition, active compounds read high
In short: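 In this whole-cell yeast screen, a strain with altered DNA damage repair is challenged with compound, and its growth is measured against matched vehicle-treated controls.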

[16] = at 5.0 µM (retest, dose inferred, filed as 0.5)
[17] = at 50.0 µM (retest, dose inferred, filed as 5.0)

In the case of `CC(C)C1=CCC2C(=C1)CCC1C(C)(C(=O)O)CCCC21C` (stereo not drawn) (tested in a mixture with another compound), the growth inhibition ([1]; at 1.2 µM) was 0%, the growth inhibition ([1]; at 3.7 µM) was 9% and the growth inhibition ([1]; at 11.0 µM) was 12%. The growth inhibition ([1]; at 33.0 µM) was 41%, the growth inhibition ([1]; at 100.0 µM) was 94% (active) and the growth inhibition ([2]; at 1.2 µM) was 11%. The growth inhibition ([2]; at 3.7 µM) was 15%, the growth inhibition ([2]; at 11.0 µM) was 12% and the growth inhibition ([2]; at 33.0 µM) was 41%. For the same compound, the growth inhibition ([2]; at 100.0 µM) was 97% (active), the growth inhibition ([3]; at 1.2 µM) was 30% and the growth inhibition ([3]; at 3.7 µM) was 33%. It also gave a growth inhibition ([3]; at 11.0 µM) of 37%, a growth inhibition ([3]; at 33.0 µM) of 42% and a growth inhibition ([3]; at 100.0 µM) of 47%. The growth inhibition ([4]; at 1.2 µM) was 0%, the growth inhibition ([4]; at 3.7 µM) was 10% and the growth inhibition ([4]; at 11.0 µM) was 6%. The growth inhibition ([4]; at 33.0 µM) was 15%, the growth inhibition ([4]; at 100.0 µM) was 94% (active) and the growth inhibition ([5]; at 1.2 µM) was 11%. For the same compound, the growth inhibition ([5]; at 3.7 µM) was 12%, the growth inhibition [5, 16] was 30% and the growth inhibition ([5]; at 11.0 µM) was 16%. The growth inhibition ([5]; at 33.0 µM) was 41%, the growth inhibition [5, 17] was 98% (active) and the growth inhibition ([5]; at 50.0 µM) was 83.5% (active). For the same compound, the growth inhibition ([5]; at 100.0 µM) was 92% (active), the growth inhibition ([6]; at 1.2 µM) was 18% and the growth inhibition ([6]; at 3.7 µM) was 13%. It also gave a growth inhibition [6, 16] of 29%, a growth inhibition ([6]; at 11.0 µM) of 15% and a growth inhibition ([6]; at 33.0 µM) of 54%. The growth inhibition [6, 17] was 99% (active), the growth inhibition ([6]; at 50.0 µM) was 85.2% (active) and the growth inhibition ([6]; at 100.0 µM) was 94% (active). For the same compound, the growth inhibition ([7]; at 1.2 µM) was 13%, the growth inhibition ([7]; at 3.7 µM) was 22% and the growth inhibition ([7]; at 11.0 µM) was 19%. For the same compound, the growth inhibition ([7]; at 33.0 µM) was 34%, the growth inhibition ([7]; at 100.0 µM) was 97% (active) and the growth inhibition [8, 16] was 31%. For the same compound, the growth inhibition [8, 17] was 96% (active), the growth inhibition ([8]; at 50.0 µM) was 84.5% (active) and the growth inhibition ([9]; at 1.2 µM) was -2%. For the same compound, the growth inhibition ([9]; at 3.7 µM) was 6%, the growth inhibition ([9]; at 11.0 µM) was -16% and the growth inhibition ([9]; at 33.0 µM) was 40%. For the same compound, the growth inhibition ([9]; at 100.0 µM) was 96% (active), the growth inhibition [10, 16] was 9% and the growth inhibition [10, 17] was 98% (active). The growth inhibition ([10]; at 50.0 µM) was 89.8% (active), the growth inhibition ([11]; at 1.2 µM) was 8% and the growth inhibition ([11]; at 3.7 µM) was 11%. The growth inhibition [11, 16] was 29%, the growth inhibition ([11]; at 11.0 µM) was 0% and the growth inhibition ([11]; at 33.0 µM) was 17%. The growth inhibition [11, 17] was 97% (active), the growth inhibition ([11]; at 50.0 µM) was 85.5% (active) and the growth inhibition ([11]; at 100.0 µM) was 95% (active). It also gave a growth inhibition ([12]; at 1.2 µM) of -60%, a growth inhibition ([12]; at 3.7 µM) of -40% and a growth inhibition ([12]; at 11.0 µM) of -56%. For the same compound, the growth inhibition ([12]; at 33.0 µM) was 63%, the growth inhibition ([12]; at 100.0 µM) was 93% (active) and the growth inhibition ([13]; at 1.2 µM) was 12%. For the same compound, the growth inhibition ([13]; at 3.7 µM) was 11%, the growth inhibition ([13]; at 11.0 µM) was 6% and the growth inhibition ([13]; at 33.0 µM) was 43%. For the same compound, the growth inhibition ([13]; at 100.0 µM) was 96% (active), the growth inhibition ([14]; at 1.2 µM) was 18% and the growth inhibition ([14]; at 3.7 µM) was 24%. For the same compound, the growth inhibition ([14]; at 11.0 µM) was 23%, the growth inhibition ([14]; at 33.0 µM) was 43% and the growth inhibition ([14]; at 100.0 µM) was 96% (active). The growth inhibition [15, 16] was 40%, the growth inhibition [15, 17] was 98% (active) and the growth inhibition ([15]; at 50.0 µM) was 76.5% (active).

With `O=[N+]([O-])c1cc2no[n+]([O-])c2cc1N1CCCCC1` the growth inhibition ([1]; at 1.2 µM) was 31%, the growth inhibition ([1]; at 3.7 µM) was 65% and the growth inhibition ([1]; at 11.0 µM) was 98% (active). The growth inhibition ([1]; at 33.0 µM) was 96% (active), the growth inhibition ([1]; at 100.0 µM) was 95% (active) and the growth inhibition ([2]; at 1.2 µM) was -32%. For the same compound, the growth inhibition ([2]; at 3.7 µM) was 53%, the growth inhibition ([2]; at 11.0 µM) was 99% (active) and the growth inhibition ([2]; at 33.0 µM) was 98% (active). The growth inhibition ([2]; at 100.0 µM) was 97% (active), the growth inhibition ([3]; at 1.2 µM) was 26% and the growth inhibition ([3]; at 3.7 µM) was 83% (active). For the same compound, the growth inhibition ([3]; at 11.0 µM) was 98% (active), the growth inhibition ([3]; at 33.0 µM) was 99% (active) and the growth inhibition ([3]; at 100.0 µM) was 98% (active). For the same compound, the growth inhibition ([4]; at 1.2 µM) was 4%, the growth inhibition ([4]; at 3.7 µM) was 56% and the growth inhibition ([4]; at 11.0 µM) was 98% (active). For the same compound, the growth inhibition ([4]; at 33.0 µM) was 98% (active), the growth inhibition ([4]; at 100.0 µM) was 98% (active) and the growth inhibition ([5]; at 1.2 µM) was 22%. The growth inhibition ([5]; at 3.7 µM) was 62%, the growth inhibition [5, 16] was 24% and the growth inhibition ([5]; at 11.0 µM) was 93% (active). The growth inhibition ([5]; at 33.0 µM) was 96% (active), the growth inhibition [5, 17] was 74% (active) and the growth inhibition ([5]; at 50.0 µM) was 90% (active). For the same compound, the growth inhibition ([5]; at 100.0 µM) was 95% (active), the growth inhibition ([6]; at 1.2 µM) was 28% and the growth inhibition ([6]; at 3.7 µM) was 82% (active).
